Assay results taken from ChEMBL document CHEMBL4513216, “Probing the Open Global Health Chemical Diversity Library for Multistage-Active Starting Points for Next-Generation Antimalarials” (ACS Infect Dis, 2020).
In all, about 68,000 compounds went through this assay and about 2,700 (4%) showed an effect of 50% or more. Many of the other results were omitted from the sample, so strong results are more common in it than they were.

The molecules below were run on Plasmodium berghei (assay: Screen against P. berghei liver stage (PbLuc), transformed with Luciferase, at 2uM). Details: tested at 2 uM.
Type: functional, HepG2

| SMILES | INHIBITION |
| --- | --- |
| N#CCCN(CCC#N)C(=O)CN(C1CC1)C1CCc2ccccc21 (centres undefined) | 12.84% |
| COc1ccc(-c2cnc(N(C)C)nc2C2CNCCO2)cc1 (centres undefined) | 38.42% |
| Cc1cc(C(=O)N(C)Cc2cccs2)nc(N2CCCC2)n1 | 50.9% |
| CCN(Cc1ccoc1)C(=O)C1CCN(C(=O)OC(C)(C)C)C1 (centres undefined) | 30.25% |
| Cc1nc(N)cc(N2CCCC(COc3cccc(F)c3)C2)n1 (centres undefined) | 59.8% |
| Cc1cnn(C2CCCN(C(=O)c3ccc(-n4cnnn4)cc3)C2)c1 (centres undefined) | 15.4% |
| Cc1ccc(C(CNCc2c[nH]nc2C)N(C)C)cc1 (centres undefined) | 30.23% |
| CC(=O)NC1CCCN(Cc2ccc(OCc3ccccn3)cc2)C1 (centres undefined) | 57.92% |
| CCOc1ccc(C(=O)Nc2c(C)nc3ccc(Cl)cn3c2=O)cc1 | 27% |
| CC(C)CN1CCC(NCCNc2cccnc2)CC1 | 2.06% |
| Cc1nnc(CN(Cc2cccc(Cl)c2)C(C)C)o1 | 41.05% |
| COC(=O)c1ccc(S(=O)(=O)N2CCCn3ncnc32)s1 | 59.68% |
| O=C(c1ccc(S(=O)(=O)NCC(F)F)cc1)N1CC[C@H]2CNC[C@H]21 | 26.74% |
| NC(=O)C1CCCN1c1cc(N2CCc3ccccc3C2)ncn1 (centres undefined) | -4.95% |
| O=C(NCc1ccccc1)C1CN(c2ccccn2)CCO1 (centres undefined) | 82.2% |
| CCS(=O)(=O)N1CC(=O)N(CCCc2ccccc2)CC(O)C1 (centres undefined) | 12.44% |
| Cc1cc(CN2CCN(CC(O)c3ccc(C)c(C)c3)CC2)no1 (centres undefined) | -29.69% |
| c1cncc(COCc2cncc3c2CCN(Cc2ccoc2)C3)c1 | 25.5% |
| Cc1cccc(C)c1NC(=O)c1cccc(N(C)S(C)(=O)=O)c1C | -11.34% |
| COc1ccc(F)c(CN2CCCC(O)(CNCC(C)(C)C)C2=O)c1 (centres undefined) | 70.81% |
| CCN(Cc1nc2c(cnn2C)c(=O)[nH]1)Cc1ccco1 | 53.98% |
| CCN(CCOC)C(=O)c1cc(COc2ccc3c(c2)CCCC3)on1 | 29.89% |
| CSCCNC(=O)c1coc(COc2ccc(F)cc2)n1 | 1.88% |
| CCOCc1ccc(CNC(=O)N2CCC(C(N)=O)C2)cc1 (centres undefined) | 47.23% |
| Cc1ccc(CC(=O)N2CCCC(c3ccn[nH]3)C2)cn1 (centres undefined) | -5.3% |
| CC(C)CNC(=O)CNC(=O)c1nc(Cc2c(Cl)cccc2Cl)no1 | -2.09% |
| Cc1ccc(-c2n[nH]cc2CNCCn2cccn2)o1 | 7.85% |

| SMILES | INHIBITION |
| --- | --- |
| CC(C)(N)c1cn(C2CCN(C(=O)CCC3CCCCC3)CC2)nn1 | 20.08% |
| Cc1ccc(NC(=O)Nc2c(O)c3ccccc3oc2=O)cc1C | 8.92% |
| Cc1cc(C(=O)N(C)C)nc(C2(C)CCCN2c2ccccc2)n1 (centres undefined) | 9.9% |
| COCCC(=O)N1C[C@@H](c2ccccc2F)[C@@]2(CCCC(=O)N2)C1 | -6.19% |
| CC(C)(C)c1nc(CN2CCCC(Cn3cncn3)C2)no1 (centres undefined) | -64.16% |
| CN(Cc1ccc(F)cc1)CC1(O)CCN(C(=O)c2cccs2)C1 (centres undefined) | -27.04% |
| Cc1nc(CN2CCN(C(=O)c3ccc(=O)n(C)c3)CC2)cs1 | -3.4% |
| CCN1CCCC1CNCc1cc2cc3c(cc2[nH]c1=O)OCCO3 (centres undefined) | 16.87% |
| O=C(NCc1nnc2n1CCCC2)c1ccc(C2CCCO2)s1 (centres undefined) | 29.22% |
| COc1ccccc1OCCN1CCC(N2CCNC2=O)CC1 | 3.86% |
| CC(C)c1cc(N[C@H](C(N)=O)C(C)C)n2nccc2n1 | -48.3% |
| c1ccc(Cc2cccc(C3CCCN3C3CCOCC3)n2)cc1 (centres undefined) | 44.16% |
| CNC(=O)CN1C(=O)CN(C(=O)COC)CCC(OC)c2ccccc21 (centres undefined) | -8.2% |
| Cc1ocnc1C(=O)N1CCC2(CC1)c1nc[nH]c1CCN2CC(C)C | 52.83% |
| O=C(COc1coc(CN2CCOCC2)cc1=O)Nc1ccccc1F | 64.35% |
| Cc1noc(C)c1CN1CCc2ncnc(-c3ccc(F)cc3)c2CC1 | 49.45% |
| CCOC(=O)N(C)C1CCN(Cc2cnc3ccccn23)CC1 | 2.26% |
| CC(C)CC(O)C1CCN(C(=O)c2coc(CN3CCOCC3)c2)CC1 (centres undefined) | 13.19% |
| Cc1ccc(O)c(CNCC2CCCN2c2cccnn2)n1 (centres undefined) | 24.88% |
| O=C(Nc1cccnc1)C1Cc2nc(-c3ccsc3)sc2N1CC1CC1 (centres undefined) | 18.2% |
| Cc1nn(C)c2cnn(CCCNS(=O)(=O)Cc3ccccc3)c12 | -12.73% |
| CN(C)Cc1nnc(C2CCN(c3ncccc3Cl)CC2)n1C1CC1 | 84.18% |
| CCOc1ccccc1C(CC(=O)Nc1ccccc1)NC(C)=O (centres undefined) | 23.45% |
| O=C(C1CCCc2[nH]ncc21)N1CCCCCC1 (centres undefined) | -0.54% |
| COCc1nc(C(=O)NS(=O)(=O)c2cc(F)ccc2F)cs1 | 29.37% |
| CN(CC1Cc2ccccc2CN1C)C(=O)CSc1nccn1C (centres undefined) | 53.61% |
| CN(C(=O)Cc1ccc(NC(=O)NC2CCC2)cc1)c1ccccc1 | 43.21% |
